Among the data in PubChem BioAssay are composite z-score and z-score values, retold here.

Activity calls are given as the source filed them.

Experiment [1] in a line: small molecules captured by biotinylated probe aFSTL3 – biochemical, small-molecule microarray, fluorescence 635/667, stem cell growth factor project, primary screen (AID 1064).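 Further: measures binding of the biotinylated anti-FSTL3 antibody to printed compounds.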 The conditions noted are these: higher = more signal.
Experiment [2] in a line: binders from COS7 lysate, DM2A8 probe, primary screen, torsin A project, cell lysate, small-molecule microarray, fluorescence 635/667 (AID 1065). The conditions noted are these: higher = more signal, COS7 lysate expressing mutant human TOR1A.
Experiment [3] in a line: small molecules captured by biotinylated probe aFGF2 – biochemical, small-molecule microarray, fluorescence 635/667, stem cell growth factor project, primary screen (AID 1067).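 Further: measures binding of biotinylated aFGF2 protein to printed compounds on slides; z-score merges feature fluorescence and signal-to-noise across triplicate slides.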 The conditions noted are these: higher = more signal.
Experiment [4] can be described thus: small molecules captured by biotinylated probe aFGF10 – biochemical, small-molecule microarray, fluorescence 635/667, stem cell growth factor project, primary screen (AID 1071).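 Further: score merges 667 nm spot intensity and signal to noise from triplicate slides.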 The conditions noted are these: higher = more signal.
Experiment [5] concerns the target Neurogenic locus notch homolog protein 2 (Homo sapiens) (UniProt Q04721). Briefly: small molecules binding Notch2 protein – biochemical, small-molecule microarray, 635 nm fluorescence, stem cell growth factors, primary screen (AID 1073). The conditions noted are these: higher = more signal.
Experiment [6] has as its target Pro-neuregulin-1, membrane-bound isoform (Homo sapiens) (UniProt Q02297). The experiment is described as follows: small molecules binding neuregulin-1 protein – biochemical, small-molecule microarray, fluorescence 635/667, psychiatric disease protein project, primary screen (AID 1075).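 Further: score combines 667 nm spot fluorescence with signal to noise.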 The conditions noted are these: NRG1 binding, 635 nm fluorescence, higher = more signal.

The test system of experiment [7] is Neuregulin-1 EGF-like domain. Briefly: small molecules binding NRG1 EGF domain – biochemical, small-molecule microarray, 635 nm fluorescence, primary screen (AID 1081).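 Further: binding of the protein to compounds printed on small-molecule microarray slides.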 Particulars: higher = more signal.
Experiment [8] can be described thus: FRG1 expression reporter modulators in myotubes – cell-based, C2C12 myotubes, firefly/Renilla luciferase, luminescence, FRG1 inhibition for FSHD, primary screen (AID 1084). The conditions noted are these: FRG1 promoter luciferase, higher = more signal, called active from +8 up or from −8 down.
A short description of experiment [9]: small molecules captured by biotinylated probe aFST – biochemical, small-molecule microarray, fluorescence 635/667, stem cell growth factor project, primary screen (AID 1086).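 Further: score merges 667 nm fluorescence with signal-to-noise of each printed compound spot.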 Particulars: higher = more signal.
Experiment [10] is described as follows: binders of probe aHhip on microarray, primary screen, stem cell growth factor project, biochemical, small-molecule microarray, fluorescence 635/667 (AID 1087).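 Further: score merges spot fluorescence at 667nm with spot signal to noise ratio.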 Particulars: higher = more signal.
Experiment [11] concerns PRMT1 (protein arginine N-methyltransferase 1). Briefly: small molecules binding arginine methyltransferase PRMT1 – biochemical, small-molecule microarray, 635 nm fluorescence, primary screen (AID 1088).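 Further: binding of Prmt1 protein to compounds spotted on small-molecule microarray slides.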 The conditions noted are these: higher = more signal.
Experiment [12] in a line: growth effects on S. cerevisiae YJM789 – YJM789 clinical isolate, OD600, 24 h, basal, primary screen (AID 1089).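 Further: growth of clinical yeast isolate S. cerevisiae YJM 789 seeded 1000 cells per well; test concentration not given here.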 The conditions noted are these: higher = more signal, called active from +8 up or from −8 down.
Experiment [13] in a line: S. pombe growth modifiers, basal conditions – strain 972, OD600, 24 h, no modulator, primary screen (AID 1090).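 Further: basal condition with compound alone and no growth modifier present; test concentration not given here.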 The conditions noted are these: S. pombe 972 growth, higher = more signal, called active from +8 up or from −8 down.
The nature of experiment [14]: budding yeast growth modifiers under rapamycin – strain BY4716, OD600, 96 h, primary screen (AID 1091). Further: test concentration not given here. Particulars: S. cerevisiae BY4716 + rapamycin, higher = more signal, called active from +8 up or from −8 down.
The target in experiment [15] is Torsin-1A-interacting protein 2 (Homo sapiens) (UniProt Q8NFQ8). The experiment is described as follows: small molecules binding lysate-expressed LULL1 – cell lysate, human LULL1 lysate, 635/667 nm fluorescence, primary screen (AID 1092).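 Further: probe is lysate of COS7 cells overexpressing human LULL1; score merges per-feature 667 nm fluorescence with signal-to-noise.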 Particulars: small-molecule microarray, hLULL1 lysate binding, 635 nm fluorescence; higher = more signal.
Experiment [16] is described as follows: optical density change of DRC41 E. coli – strain DRC41, OD650, 24 h, E. coli filamentation project, primary screen (AID 1093).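 Further: MC1000 strain lacking acrAB efflux and sulA so SOS filamentation is blocked; test concentration not given here.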 The conditions noted are these: E. coli DRC41 growth, higher = more signal, called active from +8 up or from −8 down.
A short description of experiment [17]: probe aLefty2 binding to arrayed compounds – biochemical, biotinylated probe, 635/667 nm fluorescence, primary screen (AID 1094).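 Further: score merges spot fluorescence near 667 nm with spot signal-to-noise ratio.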 Particulars: small-molecule microarray, higher = more signal.
For experiment [18], the system named is Noggin (protein binding on small-molecule microarray). The experiment is described as follows: small molecules binding Noggin protein – biochemical, 635/667 nm fluorescence, primary screen (AID 1095).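 Further: score merges 667 nm feature fluorescence with signal to noise over triplicate slides.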 Particulars: 635 nm fluorescence, higher = more signal.
Experiment [19] addresses Neurogenic locus notch homolog protein 3 (Homo sapiens) (UniProt Q9UM47). The experiment is described as follows: small molecules binding NOTCH3 protein – biochemical, 635/667 nm fluorescence, primary screen (AID 1096). Particulars: small-molecule microarray, 635 nm fluorescence, higher = more signal.
A short description of experiment [20]: probe aEGFR binding to arrayed compounds – biochemical, biotinylated probe, 635/667 nm fluorescence, primary screen (AID 1097).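 Further: probe is a biotinylated anti-EGFR antibody binding compounds printed on slides; score combines fluorescence near 667 nm and signal to noise of each spot.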 The conditions noted are these: small-molecule microarray, higher = more signal.

Chain of Pro-neuregulin-1, membrane-bound isoform (Homo sapiens) (Q02297 whole entry, looked up, canonical isoform): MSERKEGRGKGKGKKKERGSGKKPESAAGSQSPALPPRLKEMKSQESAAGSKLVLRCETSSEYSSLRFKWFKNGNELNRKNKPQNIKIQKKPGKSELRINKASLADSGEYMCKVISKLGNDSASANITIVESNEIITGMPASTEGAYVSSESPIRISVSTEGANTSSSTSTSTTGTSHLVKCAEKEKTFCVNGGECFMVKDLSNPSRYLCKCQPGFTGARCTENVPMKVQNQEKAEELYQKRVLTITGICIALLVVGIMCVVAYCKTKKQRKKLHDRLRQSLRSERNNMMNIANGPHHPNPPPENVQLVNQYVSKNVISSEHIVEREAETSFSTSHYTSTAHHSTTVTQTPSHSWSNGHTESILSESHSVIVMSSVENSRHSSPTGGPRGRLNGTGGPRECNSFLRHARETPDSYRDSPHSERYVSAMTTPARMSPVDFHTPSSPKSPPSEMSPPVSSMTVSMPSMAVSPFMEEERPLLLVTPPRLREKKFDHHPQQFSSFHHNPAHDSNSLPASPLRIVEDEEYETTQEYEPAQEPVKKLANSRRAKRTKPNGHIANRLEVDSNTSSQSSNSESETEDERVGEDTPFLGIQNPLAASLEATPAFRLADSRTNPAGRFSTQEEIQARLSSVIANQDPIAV
Chain of Torsin-1A-interacting protein 2 (Homo sapiens) (Q8NFQ8 whole entry, looked up): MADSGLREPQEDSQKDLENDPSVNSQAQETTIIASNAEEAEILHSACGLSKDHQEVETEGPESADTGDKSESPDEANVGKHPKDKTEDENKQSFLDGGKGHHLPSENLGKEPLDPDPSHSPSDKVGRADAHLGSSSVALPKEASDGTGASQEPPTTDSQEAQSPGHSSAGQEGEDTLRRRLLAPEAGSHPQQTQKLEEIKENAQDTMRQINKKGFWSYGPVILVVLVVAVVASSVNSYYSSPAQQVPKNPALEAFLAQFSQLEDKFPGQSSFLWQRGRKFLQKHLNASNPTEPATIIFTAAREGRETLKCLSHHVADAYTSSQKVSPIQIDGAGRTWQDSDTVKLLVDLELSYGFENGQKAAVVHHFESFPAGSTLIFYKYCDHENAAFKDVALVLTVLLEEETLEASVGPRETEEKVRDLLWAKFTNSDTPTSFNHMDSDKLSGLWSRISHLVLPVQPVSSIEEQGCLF
Chain of Neurogenic locus notch homolog protein 3 (Homo sapiens) (Q9UM47 whole entry, looked up): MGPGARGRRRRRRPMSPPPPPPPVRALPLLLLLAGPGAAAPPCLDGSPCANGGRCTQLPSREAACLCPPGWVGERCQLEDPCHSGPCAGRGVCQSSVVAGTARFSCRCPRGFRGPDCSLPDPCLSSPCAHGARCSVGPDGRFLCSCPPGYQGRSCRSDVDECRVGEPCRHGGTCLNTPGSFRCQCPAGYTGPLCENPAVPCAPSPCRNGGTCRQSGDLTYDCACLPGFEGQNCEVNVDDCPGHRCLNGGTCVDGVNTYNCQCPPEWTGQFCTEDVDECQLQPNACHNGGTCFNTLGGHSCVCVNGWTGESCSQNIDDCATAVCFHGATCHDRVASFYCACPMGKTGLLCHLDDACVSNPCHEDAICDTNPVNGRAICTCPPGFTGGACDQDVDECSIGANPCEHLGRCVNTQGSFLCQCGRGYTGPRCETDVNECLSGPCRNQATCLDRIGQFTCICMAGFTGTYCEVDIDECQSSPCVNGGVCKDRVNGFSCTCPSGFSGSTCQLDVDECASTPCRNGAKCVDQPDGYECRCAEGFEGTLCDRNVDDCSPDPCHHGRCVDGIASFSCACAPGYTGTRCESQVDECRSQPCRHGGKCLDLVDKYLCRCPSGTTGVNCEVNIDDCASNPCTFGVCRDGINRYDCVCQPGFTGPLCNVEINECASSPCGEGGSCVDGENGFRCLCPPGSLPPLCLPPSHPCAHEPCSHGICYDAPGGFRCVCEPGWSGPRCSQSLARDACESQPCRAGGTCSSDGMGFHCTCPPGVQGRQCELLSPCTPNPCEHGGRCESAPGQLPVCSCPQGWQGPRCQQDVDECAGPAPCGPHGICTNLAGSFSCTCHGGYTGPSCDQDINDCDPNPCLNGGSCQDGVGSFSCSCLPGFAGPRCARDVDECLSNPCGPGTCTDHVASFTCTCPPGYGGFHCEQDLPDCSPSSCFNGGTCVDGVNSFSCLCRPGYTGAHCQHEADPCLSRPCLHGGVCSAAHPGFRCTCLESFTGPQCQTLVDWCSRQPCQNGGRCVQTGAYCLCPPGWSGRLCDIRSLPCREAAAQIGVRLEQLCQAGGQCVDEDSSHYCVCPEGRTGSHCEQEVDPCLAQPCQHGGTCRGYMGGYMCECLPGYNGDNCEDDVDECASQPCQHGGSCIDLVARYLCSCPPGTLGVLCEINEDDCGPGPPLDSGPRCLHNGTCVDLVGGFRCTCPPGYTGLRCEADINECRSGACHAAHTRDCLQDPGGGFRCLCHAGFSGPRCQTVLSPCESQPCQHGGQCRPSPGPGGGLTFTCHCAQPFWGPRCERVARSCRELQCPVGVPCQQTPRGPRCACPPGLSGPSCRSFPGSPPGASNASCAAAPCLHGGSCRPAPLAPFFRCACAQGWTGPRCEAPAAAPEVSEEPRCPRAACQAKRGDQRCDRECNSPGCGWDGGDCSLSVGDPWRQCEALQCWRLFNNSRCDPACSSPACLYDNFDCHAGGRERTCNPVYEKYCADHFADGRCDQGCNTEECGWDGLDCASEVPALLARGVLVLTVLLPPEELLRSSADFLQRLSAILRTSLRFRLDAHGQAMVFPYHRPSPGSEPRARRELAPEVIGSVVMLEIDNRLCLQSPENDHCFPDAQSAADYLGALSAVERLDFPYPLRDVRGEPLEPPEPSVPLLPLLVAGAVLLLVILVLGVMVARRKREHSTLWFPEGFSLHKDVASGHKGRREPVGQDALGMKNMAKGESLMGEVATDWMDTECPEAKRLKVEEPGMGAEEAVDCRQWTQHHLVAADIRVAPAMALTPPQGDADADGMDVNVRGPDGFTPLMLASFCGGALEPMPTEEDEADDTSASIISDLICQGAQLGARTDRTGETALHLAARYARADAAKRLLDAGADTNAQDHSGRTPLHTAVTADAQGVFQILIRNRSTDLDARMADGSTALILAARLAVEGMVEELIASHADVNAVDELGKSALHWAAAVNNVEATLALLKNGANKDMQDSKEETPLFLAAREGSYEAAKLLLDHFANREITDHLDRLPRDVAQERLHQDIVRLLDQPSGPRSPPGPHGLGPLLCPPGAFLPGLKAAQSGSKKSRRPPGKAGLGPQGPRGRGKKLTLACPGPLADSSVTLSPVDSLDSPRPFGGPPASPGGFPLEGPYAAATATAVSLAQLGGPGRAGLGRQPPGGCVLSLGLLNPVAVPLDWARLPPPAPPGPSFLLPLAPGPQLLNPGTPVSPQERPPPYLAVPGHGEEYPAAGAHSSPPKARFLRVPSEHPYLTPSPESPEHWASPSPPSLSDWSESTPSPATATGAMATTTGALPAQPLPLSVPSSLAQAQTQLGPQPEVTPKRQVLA

`CCCCC(=C=CC[C@@H](O)c1ccc(OCCO)cc1)CCO`: the composite z-score in experiment [1] was -0.171; in experiment [2], 0.532; in [3], -0.087; in experiment [4], 0.558; in experiment [5], -0.051; in experiment [6], 1.65. In addition, the composite z-score in experiment [7] was 0.922; in experiment [9] it was 0.0121; in experiment [10], 0.176; in [11], 0.571; in experiment [15], 1.6; in experiment [17], -0.135. The composite z-score is 0.424 in experiment [18], -0.0085 in experiment [19] and -0.333 in [20]. Moreover, the z-score was -0.58 (inactive) in [8]; -0.026 (inactive) in experiment [12]; -1.56 (inactive) in [13]; -1.06 (inactive) in [14]; 0.639 (inactive) in experiment [16].
In the case of `C=CC[C@H](OC(=O)Nc1ccc(SC)cc1)c1ccc(O)c(F)c1`, the composite z-score in experiment [1] is 0.57; in experiment [2] it was 0.274; in experiment [3], -0.102; in experiment [4], -0.575; in experiment [5], -1.19; in [6] it was 0.659. The composite z-score in [7] is 1.07; in [9], -0.512; in [10], -0.156; in experiment [11], -0.487; in [15], 1.04; in experiment [17], -0.106. In addition, the figures for the composite z-score in [18], in experiment [19] and in [20] were -0.176, 0.223 and -0.14, respectively. Besides, the z-score in experiment [8] is 8.09 (active); in experiment [12], -22.7 (active); in experiment [13] it was -19.7 (active); in experiment [14] it was -1.19 (inactive); in experiment [16], 0.622 (inactive).
In the case of `CC(C)C[C@H]1NC(=O)CNC(=O)[C@@]23C(=O)N[C@@H](Cc4ccccc4)C2[C@H](C)[C@@]2(C)O[C@H]2C3/C=C/C/C=C\CNC1=O` (stereo not given in full), the composite z-score in experiment [1] is -0.564; in [2] it was 0.11; in experiment [3], -0.159; in [4], 0.582; in [5] it was -0.222; in [6], 0.205. Also, the composite z-score in experiment [7] was 0.598; in experiment [9], 0.136; in [10], -0.0121; in experiment [11], 1.08; in [15] it was 0.921; in [17], -0.157. Further, the composite z-score in experiment [18] is 0.104; in experiment [19] it was 0.713; in experiment [20] it was -0.105. Further, the z-score was 1.81 (inactive) in [8]; -0.599 (inactive) in [12]; 0.189 (inactive) in [13]; -0.612 (inactive) in experiment [14]; -0.743 (inactive) in [16].
Consider `COC(=O)C(CC#Cc1ccc2c(c1)[C@]1(C(=O)N2)[C@H](C(=O)N2CCCCCCC2)[C@H]2C(=O)O[C@H](c3ccccc3)[C@H](c3ccccc3)N2[C@@H]1c1ccc(OCCO)cc1)C(=O)OC`, for which the composite z-score in [1] was found to be 3.58; in [2], 2.87; in experiment [3] it was 0.941; in [4], 1.37; in [5], 1.75; in experiment [6], 2.94. In addition, the composite z-score amounted to 1.33 in [7]; 3.35 in experiment [9]; 2.77 in [10]; 1.52 in [11]; 5.35 in [15]; 1.79 in [17]. The composite z-score turned out to be 2.35 in experiment [18], 1.01 in [19] and 1.38 in [20]. For the same compound, the z-score in experiment [8] was 1.91 (inactive); in experiment [12] it was -0.0902 (inactive); in [13], 0.563 (inactive); in experiment [14] it was 1.28 (inactive); in experiment [16], 0.149 (inactive).
As for `[N-]=[N+]=Nc1ccccc1C[C@]1(C(N)=O)COC(c2ccc(OCCCO)cc2)=N1`, the composite z-score in experiment [1] was 1.05; in experiment [2], -0.455; in experiment [3], 0.0247; in experiment [4] it was 0.149; in experiment [5], 0.278; in experiment [6] it was 1.81. For the same compound, the composite z-score in experiment [7] was 1.34; in experiment [9], 0.236; in experiment [10] it was -0.0618; in experiment [11], -0.0424; in [15] it was 2.84; in experiment [17], 0.538. In addition, the composite z-score is -0.863 in experiment [18], -0.0154 in experiment [19] and 0.516 in experiment [20]. Moreover, the z-score in [8] is 3.48 (inactive); in experiment [12], -0.684 (inactive); in [13], -0.846 (inactive); in [14], 0.0643 (inactive); in [16], 0.0474 (inactive).
